# Measured values from PubChem BioAssay (NCATS).
# Where “and” joins values, the source holds several entries; their conditions need not be identical. Identical values can stand only once. Results filed as inconclusive are left out. Calls of active or inactive are those of the source. Unless noted, calls follow the shape of the full dose curve.
# Legend:
# [1] = qHTS Assay for Lipid Storage Modulators (AID 1519); settings: Drosophila S3 cells, BODIPY lipid droplet/cell ratio, laser cytometry, cells loaded with oleic acid; as to activity change, negative = inhibition: % is scaled to controls: 0 for no effect and ±100 for the full control effect
# Outline: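 Cells seeded at 5,000 per well were treated with compounds over a concentration series and loaded with oleic acid (400 uM, as added). Lipid droplet fluorescence (488 nm excitation, 500-530 nm channel) was read by laser-scanning cytometry and normalized to 20 uM Triacsin C.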
# [2] = Cell Viability - LYMP2-024 (AID 988; active = well fitted curve in the direction sought with a large enough effect; an effect the other way counts as inactive or inconclusive; also: potency is read from the fitted curve at half-maximal effect; nearly all actives have a fitted effect of over 60% in size)
# Outline: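 Human lymphoblastoid LYMP2-024 cells (2500/well) rested 5 hr, then treated with compound for 24 hr at 37 C in complete medium. Viability was measured as intracellular ATP by CellTiter-Glo luminescence. AC50 values came from Hill-equation fits.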
# [3] = Cell Viability - LYMP1-002 - Assay at 24 hr (AID 993; active = well fitted curve in the direction sought with a large enough effect; an effect the other way counts as inactive or inconclusive; also: % is scaled to controls: 0 for no effect and ±100 for the full control effect)
# Outline: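 Human lymphoblastoid LYMP1-002 cells (2500/well) treated 24 h at 37 °C; viability as intracellular ATP by CellTiter-Glo luminescence. Tetraoctylammonium bromide as positive control; AC50 from Hill-equation fits of qHTS concentration-response.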
# [4] = target: Alpha-galactosidase A (Homo sapiens) (UniProt P06280); assay: Counterscreen for Glucocerebrosidase Inhibitors: qHTS Assay for Human alpha-Galactosidase at pH 4.5 (AID 992; active = well fitted curve in the direction sought with a large enough effect; an effect the other way counts as inactive or inconclusive; also: 0% is about no effect)
# Sequence of Alpha-galactosidase A (Homo sapiens) (P06280 whole entry, looked up): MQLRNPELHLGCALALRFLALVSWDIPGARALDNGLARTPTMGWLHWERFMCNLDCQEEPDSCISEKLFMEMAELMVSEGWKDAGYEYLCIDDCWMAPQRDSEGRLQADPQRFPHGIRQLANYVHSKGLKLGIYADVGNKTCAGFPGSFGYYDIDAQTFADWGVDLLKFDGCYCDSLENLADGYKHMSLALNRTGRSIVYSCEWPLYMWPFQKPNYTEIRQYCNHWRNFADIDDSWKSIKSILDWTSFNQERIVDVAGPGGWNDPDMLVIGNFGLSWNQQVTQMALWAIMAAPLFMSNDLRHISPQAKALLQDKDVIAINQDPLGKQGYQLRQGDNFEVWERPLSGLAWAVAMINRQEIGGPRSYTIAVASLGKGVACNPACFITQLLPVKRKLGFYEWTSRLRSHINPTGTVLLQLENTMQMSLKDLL
# Outline: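 Quantitative HTS: compounds tested from 0.7 nM up to 77 uM against 2 nM enzyme with 80 uM 4-MU alpha-D-galactopyranoside. The 20 min room-temperature reaction is stopped with 1M NaOH/1M glycine, pH 10.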
# [5] = target: alpha-glucosidase (Oryza sativa, rice) (UniProt Q653V4); assay: Counterscreen for Glucocerebrosidase Inhibitors: qHTS Assay for Rice alpha-Glucosidase at pH 5.0 (AID 997; active = well fitted curve in the direction sought with a large enough effect; an effect the other way counts as inactive or inconclusive;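 also: 0% = full activity with enzyme and -100% = basal without enzyme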)
# Outline: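 Rice alpha-glucosidase (4 nM final) with 400 uM 4-methylumbelliferyl-alpha-D-glucopyranoside in citrate buffer pH 5.0, 20 min at room temperature, stopped at pH 10; fluorescence 365/440 nm, compounds 0.7 nM–77 uM, AC50 from Hill fits.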
# [6] = target: DNA repair nuclease/redox regulator APEX1 (Homo sapiens) (UniProt P27695); assay: qHTS Validation Assay for Inhibitors of the Human Apurinic/apyrimidinic Endonuclease 1 (APE1) (AID 1705; active = well fitted curve in the direction sought with a large enough effect; an effect the other way counts as inactive or inconclusive; also: potency is read from the fitted curve at half-maximal effect)
# Sequence of DNA repair nuclease/redox regulator APEX1 (Homo sapiens) (P27695 whole entry, looked up): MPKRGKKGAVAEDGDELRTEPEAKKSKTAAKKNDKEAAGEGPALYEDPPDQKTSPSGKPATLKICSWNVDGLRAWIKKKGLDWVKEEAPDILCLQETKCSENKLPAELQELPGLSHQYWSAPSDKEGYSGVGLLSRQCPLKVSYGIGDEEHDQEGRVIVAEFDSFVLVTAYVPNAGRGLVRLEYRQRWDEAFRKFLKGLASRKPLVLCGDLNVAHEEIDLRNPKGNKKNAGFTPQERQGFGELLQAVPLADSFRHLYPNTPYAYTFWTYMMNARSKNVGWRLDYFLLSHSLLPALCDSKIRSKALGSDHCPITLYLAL
# Outline: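 Endonuclease activity of human APE1 is followed as dequenching when the enzyme incises a tetrahydrofuran abasic site in a short duplex labelled 5'-TAMRA/3'-BHQ-2 (50 nM final), after 15 min enzyme–compound preincubation at room temperature.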
# [7] = Counterscreen for APE1 Inhibitors: Fluorescent Dye Displacement Validation Assay (AID 1707; active = well fitted curve in the direction sought with a large enough effect; an effect the other way counts as inactive or inconclusive;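 also: plate controls were ThO with dsDNA and no compound for no effect and ThO without dsDNA for full effect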)
# Outline: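 Compounds are scored by their ability to displace Thiazole Orange (250 nM) from a 50 nM TAMRA-tagged duplex bearing a tetrahydrofuran abasic site. Buffer is 50 mM Tris-HCl pH7.5, 50mM NaCl, 2 mM MgCl2, 0.01% Tween-20.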
# [8] = target: Endonuclease 4 (Escherichia coli (strain K12)) (UniProt P0A6C1); assay: Counterscreen for APE1 Inhibitors: qHTS Validation Assay for Inhibitors of Endonuclease IV (AID 1708; active = well fitted curve in the direction sought with a large enough effect; an effect the other way counts as inactive or inconclusive; also: % is scaled to controls: 0 for no effect and ±100 for the full control effect)
# Outline: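 Concentration-response counterscreen run identically to the APE1 assay: 15 min room-temperature preincubation of 2 nM enzyme with compound, reaction started with 50 nM quenched abasic DNA, progress taken from kinetic fluorescence.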
# [9] = qHTS for differential inhibitors of proliferation of Plasmodium falciparum line 7G8 (AID 1815; active = well fitted curve in the direction sought with a large enough effect; an effect the other way counts as inactive or inconclusive)
# [10] = qHTS for differential inhibitors of proliferation of Plasmodium falciparum line GB4 (AID 1816; active = well fitted curve in the direction sought with a large enough effect; an effect the other way counts as inactive or inconclusive;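 also: potency is read from the fitted curve at half-maximal effect; parasite growth measured after 72 h incubation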); settings: Potency: Plasmodium falciparum GB4 proliferation inhibition
# [11] = qHTS for differential inhibitors of proliferation of Plasmodium falciparum line 3D7 (AID 1876; active = well fitted curve in the direction sought with a large enough effect; an effect the other way counts as inactive or inconclusive; also: potency is read from the fitted curve at half-maximal effect)
# [12] = qHTS for differential inhibitors of proliferation of Plasmodium falciparum line Dd2 (AID 1882; active = well fitted curve in the direction sought with a large enough effect; an effect the other way counts as inactive or inconclusive; also: potency is read from the fitted curve at half-maximal effect; nearly all actives have a fitted effect of over 65% in size); settings: Potency: Plasmodium falciparum Dd2 proliferation inhibition
# Outline: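 Dd2-infected erythrocytes (0.3% parasitemia, 2.5% hematocrit final) incubated with compound 72 h at 37 C, 5% CO2; lysed with saponin/Triton buffer containing SYBR Green I, incubated overnight in the dark, then read by fluorescence (485/535 nm). Normalized to 0.29 uM artemisinin and DMSO.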
# [13] = qHTS for differential inhibitors of proliferation of Plasmodium falciparum line W2 (AID 1883; active = well fitted curve in the direction sought with a large enough effect; an effect the other way counts as inactive or inconclusive;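 also: potency is read from the fitted curve at half-maximal effect; parasites grown with compound for 72 h before lysis and staining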); settings: Potency: Plasmodium falciparum W2 proliferation inhibition
# [14] = qHTS for differential inhibitors of proliferation of Plasmodium falciparum line HB3 (AID 1886; active = well fitted curve in the direction sought with a large enough effect; an effect the other way counts as inactive or inconclusive;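 also: potency is read from the fitted curve at half-maximal effect; parasites grown with compound for 72 h before SYBR Green readout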); settings: Potency: Plasmodium falciparum HB3 proliferation inhibition
# [15] = measured here: cell count channel max response
# [16] = measured here: lipid channel max response
smiles,measurement,setting,value
CCN1CCC[C@H]1CNC(=O)c1c(OC)ccc(Br)c1OC,"activity change, negative = inhibition",[1]; at 25.7 µM (top of the series),-6.61% (inactive)
same,max response,[1]; [15],-13.5%
same,max response,[1]; [16],-15.4%
C/C=C/c1ccc(OC)cc1,"activity change, negative = inhibition",[1]; at 57.5 µM (top of the series),9.09% (inactive)
same,max response,[1]; [15],9.56%
same,max response,[1]; [16],22.7%
Cc1ccnc(NS(=O)(=O)c2ccc(N)cc2)n1,"activity change, negative = inhibition",[1]; at 25.7 µM (top of the series),2.4% (inactive)
same,"activity change, negative = inhibition",[1]; at 57.5 µM (top of the series),7.92% (inactive)
same,max response,[1]; [15],-11% and -0.764%
same,max response,[1]; [16],-8.59% and 9.99%
C=C(CC)C(=O)c1ccc(OCC(=O)O)c(Cl)c1Cl,Potency,[2],39.8 µM (active)
same,Potency,[3],inactive
same,"activity change, negative = inhibition",[1]; at 25.7 µM (top of the series),-7.65% (inactive)
same,"activity change, negative = inhibition",[1]; at 57.5 µM (top of the series),1.41% (inactive)
same,max response,[1]; [15],5.62% and 9.96%
same,max response,[1]; [16],-2.15% and 13.8%
CC(=O)c1ccc2c(c1)N(CCCN1CCC(CCO)CC1)c1ccccc1S2,"activity change, negative = inhibition",[1]; at 25.7 µM (top of the series),-1.72% (inactive)
same,max response,[1]; [15],-5%
same,max response,[1]; [16],-2.93%
CN(C)CC/C=C1\c2ccccc2Sc2ccc(Cl)cc21,"activity change, negative = inhibition",[1]; at 25.7 µM (top of the series),-2% (inactive)
same,"activity change, negative = inhibition",[1]; at 57.5 µM (top of the series),8.38% (inactive)
same,max response,[1]; [15],-15.8% and 5.25%
same,max response,[1]; [16],-14.2% and 16.4%
Cc1cc(=O)n(-c2ccccc2)n1C,"activity change, negative = inhibition",[1]; at 25.7 µM (top of the series),1.11% (inactive)
same,"activity change, negative = inhibition",[1]; at 57.5 µM (top of the series),0.266% (inactive)
same,max response,[1]; [15],-1.15% and 10.6%
same,max response,[1]; [16],1.09% and 14.3%
Cc1c(N(C)CS(=O)(=O)O)c(=O)n(-c2ccccc2)n1C,"activity change, negative = inhibition",[1]; at 25.7 µM (top of the series),0.216% (inactive)
same,"activity change, negative = inhibition",[1]; at 57.5 µM (top of the series),9.06% (inactive)
same,max response,[1]; [15],-6.35% and 7.26%
same,max response,[1]; [16],-5.13% and 21%
CC(Cc1cccc(C(F)(F)F)c1)NCCOC(=O)c1ccccc1 (stereo not drawn),"activity change, negative = inhibition",[1]; at 57.5 µM (top of the series),-1.3% (inactive)
same,max response,[1]; [15],-3.51%
same,max response,[1]; [16],-2.7%
O=C1c2ccccc2C(=O)C1c1ccccc1,"activity change, negative = inhibition",[1]; at 25.7 µM (top of the series),-0.708% (inactive)
same,"activity change, negative = inhibition",[1]; at 57.5 µM (top of the series),10.4% (inactive)
same,max response,[1]; [15],-13.1% and 15.4%
same,max response,[1]; [16],-14% and 33.1%
Cc1cccc(C)c1NC(=O)CN1CCN(CCCC(c2ccc(F)cc2)c2ccc(F)cc2)CC1,"activity change, negative = inhibition",[1]; at 25.7 µM (top of the series),-4.87% (inactive)
same,max response,[1]; [15],-22.3%
same,max response,[1]; [16],-28.7%
Cc1ccc(C(=O)C(C)CN2CCCCC2)cc1 (stereo not drawn),"activity change, negative = inhibition",[1]; at 57.5 µM (top of the series),1.11% (inactive)
same,max response,[1]; [15],7.21%
same,max response,[1]; [16],11.2%
CC(C)NC[C@@H](O)COc1cccc2ccccc12,outcome,[4],inactive
same,outcome,[5],inactive
same,"activity change, negative = inhibition",[1]; at 25.7 µM (top of the series),-1.02% (inactive) and 0.265% (inactive) and -0.0202% (inactive)
same,"activity change, negative = inhibition",[1]; at 57.5 µM (top of the series),2.8% (inactive)
same,max response,[1]; [15],-4.01% [middle of 4 runs]
same,max response,[1]; [16],-1.83% [middle of 4 runs]
same,Potency,[6],5.01 µM (active)
same,outcome,[7],inactive
same,outcome,[8],inactive
same,Potency,[10],2.51 µM (active)
same,Potency,[11],10 µM (active)
same,Potency,[12],7.94 µM (active)
same,Potency,[13],2.82 µM (active)
same,Potency,[14],8.91 µM (active)
CN1CCN(CCCN2c3ccccc3Sc3ccc(S(=O)(=O)N(C)C)cc32)CC1,"activity change, negative = inhibition",[1]; at 25.7 µM (top of the series),-2.96% (inactive)
same,max response,[1]; [15],-3.59%
same,max response,[1]; [16],-5.35%
CCOc1ccc(Cc2nccc3cc(OCC)c(OCC)cc23)cc1OCC,"activity change, negative = inhibition",[1]; at 57.5 µM (top of the series),-21.1% (inactive)
same,max response,[1]; [15],-4.38%
same,max response,[1]; [16],-26.4%
CC(=O)N(O)CCCCCNC(=O)CCC(=O)N(O)CCCCCNC(=O)CCC(=O)N(O)CCCCCN,"activity change, negative = inhibition",[1]; at 25.7 µM (top of the series),-1.65% (inactive)
same,"activity change, negative = inhibition",[1]; at 57.5 µM (top of the series),6.43% (inactive)
same,max response,[1]; [15],-10.2% and 15.7%
same,max response,[1]; [16],-12.1% and 27.1%
OC(CCN1CCCCC1)(c1ccccc1)c1ccccc1,"activity change, negative = inhibition",[1]; at 25.7 µM (top of the series),-4.82% (inactive)
same,"activity change, negative = inhibition",[1]; at 57.5 µM (top of the series),3.44% (inactive)
same,max response,[1]; [15],1.42% and 9.61%
same,max response,[1]; [16],-4.61% and 14.1%
